Screens as filed in PubChem.
An excerpt weighted towards active compounds, which were near 4% of everything screened.
CCHF vOTU inh: blocks the CCHF virus ovarian tumor domain protease | CCHFV vOTU protease, Pep-AMC fluorescence | inhibition, % at 11.5 µM | 370,000 compounds, 0.55% hits | AID 651958; further: 0% = vehicle wells with enzyme and 100% = no enzyme wells
MazEF act: increases E. coli MazEF RNase cleavage of RNA; 350,000 compounds, 0.32% hits; FAM/BHQ RNA-DNA oligo cleavage fluorescence, 5 h; activation, % at 20 µM; in the data active means activation above about 50%
Target sequence (P0AE70 whole entry, looked up): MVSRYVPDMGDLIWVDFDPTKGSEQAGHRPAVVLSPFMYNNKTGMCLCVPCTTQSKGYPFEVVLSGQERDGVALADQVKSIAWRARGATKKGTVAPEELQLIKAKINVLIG
Mtb bLac sens: beta-lactam sensitization of Mtb H37Rv; M. tuberculosis H37Rv growth with meropenem, percent inhibition; inhibition, % at 25 µM; 330,000 compounds, 0.27% hits; call rule not given here;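 further: growth measured after seven days incubation then overnight dye step; 0% = bacteria only wells and 100% = bacteria with antibiotic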
GDH-TPI counter: inhibits GDH-TPI coupling enzymes, artifact for Mtb FBA screen; GDH-TPI coupled enzyme counterscreen, NADH absorbance; inhibition, % at 4.8 µM; 360,000 compounds, 1.2% hits;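 further: 0% = DMSO wells and 100% = wells lacking the enzyme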
FBA Mtb inh: Mtb fructose-bisphosphate aldolase inhibition. P9WQA3. purified M. tuberculosis FBA, fluorescence read-out. inhibition, % at 1 µM. 360,000 compounds, 2.3% hits; in the data active means inhibition above about 27%;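 further: 0% = vehicle and 100% = reference inhibitor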
Target sequence (P9WQA3 whole entry, looked up): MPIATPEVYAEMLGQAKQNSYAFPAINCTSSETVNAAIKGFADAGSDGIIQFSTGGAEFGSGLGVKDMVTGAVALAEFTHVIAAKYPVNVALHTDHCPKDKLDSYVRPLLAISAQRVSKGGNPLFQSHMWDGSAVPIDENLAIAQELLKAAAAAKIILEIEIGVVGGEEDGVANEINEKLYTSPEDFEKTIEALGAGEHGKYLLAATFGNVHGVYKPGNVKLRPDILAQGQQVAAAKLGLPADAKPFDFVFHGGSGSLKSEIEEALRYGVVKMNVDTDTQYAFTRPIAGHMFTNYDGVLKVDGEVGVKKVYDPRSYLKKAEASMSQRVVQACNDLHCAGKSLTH
* hit, by the source's call; u = inconclusive; x = no result given; + = active, no number. Unless noted, no stated cut-off is given here; in the data, active means inhibition above about 30%; inactive means the rest.

SMILES | CCHF vOTU inh | MazEF act | Mtb bLac sens | GDH-TPI counter | FBA Mtb inh
COc1ccc(/C=C/C(=O)Nc2cc(=O)n(C)c(=O)n2C)cc1 | 25.9 | 4.4 | -0.1 | 27.1 | 0.1
COc1ccc(-c2cc(C(=O)NN=C/C(C)=C/c3ccccc3)[nH]n2)cc1 | 23.6 | x | x | x | x
CNc1ccc2ncc(-c3cccc(C(=O)N(C)C)c3)n2n1 | -191.9 | x | x | 16.8 | 155.8*
Cc1cc(C(=O)N/N=C/c2ccc3c(c2)OCO3)c2ccccc2n1 | -7.4 | 6.4 | -11.1 | 40.5* | -1.7
O=C(N[C@H](Cc1ccccc1)C(=O)N1CCN(CC(=O)N2CCCC2)CC1)[C@H]1O[C@@H](n2ccc(=O)[nH]c2=O)[C@H](O)[C@@H]1O | 3.5 | x | x | x | x
O=C(CCn1cnc2ccccc2c1=O)Nc1cccc(Cl)c1 | 21.6 | 2.6 | -6.9 | -2.8 | -4.3
CNc1ccccc1C(=O)OC | 12.8 | -2.4 | -2.1 | 1.0 | 2.9
COc1ccc(/C=C(\C#N)C(=O)NCC2CCCO2)cc1OC (centres undefined) | 11.0 | -2.0 | -2.3 | 20.1 | -6.1
O=c1[nH]c(NCCO)nc2c1C1(CCCC1)Cc1ccccc1-2 | -140.8 | 1.6 | -0.6 | 8.9 | 112.5*
COc1cc(C=NN=c2sc3ccccc3n2C)ccc1OCCO | 24.0 | x | x | x | x
CCC(C)NC(=O)c1cc2c(=O)n3ccccc3nc2s1 (centres undefined) | -266.1 | 4.4 | 5.5 | 17.1 | +
COc1ccc(Cc2nnc3n2N=C(c2cc4ccccc4o2)CS3)cc1OC | 6.1 | 2.2 | 1.8 | 40.9* | -1.9
O=S(=O)(c1ccc(-c2cn3ccccc3n2)cc1)N1CCOCC1 | -127.6 | 1.4 | u | -6.4 | +
O=c1[nH]nc(N/N=C/c2ccc(Cl)cc2Cl)c(=O)[nH]1 | 19.1 | -1.7 | 5.1 | 37.5* | 0.3
O=C(O)CCn1cc(C2CC(c3ccccc3)=NN2c2ccccc2)c(-c2ccccc2)n1 (centres undefined) | -36.7 | -1.7 | 4.1 | 9.4 | +
COCCCn1c(C(=O)Nc2ccc3c(c2)OCO3)cc2c(=O)n3ccccc3nc21 | 2.0 | -2.0 | 0.9 | 4.3 | -2.4
COC(=O)[C@]12C[C@H](CC(=O)NCCC(C)C)C(=O)N(CCC3=CCCCC3)C1=C[C@H](C1CCCC1)O[C@@H]2C | 21.9 | x | x | x | x
Cc1noc(C)c1C(=O)Nc1nc2ccc(S(C)(=O)=O)cc2s1 | 4.7 | -0.3 | -19.4 | 53.6* | 0.6
Cc1nc(NC(=O)/C=C/c2ccc(F)cc2)sc1C(=O)N(C)C | -4.5 | 5.8 | -4.6 | 33.9* | -1.9
Cc1c(CC(=O)NCC(C)C)c(=O)oc2cc3c(cc12)CCC(C)(C)O3 | -168.0 | 1.2 | 4.1 | 15.5 | 140.1*
COc1ccc(/C=N/NC(=O)c2[nH]c3ccc(Cl)cc3c2-c2ccccc2)c(C(=O)O)c1OC | 29.4 | -16.5 | 2.6 | 30.9* | 5.0
Cc1ccc(C(=O)/C=C/Nc2ccccn2)cc1 | -5.9 | 3.5 | -5.3 | 33.3* | -0.3
O=C(NN=Cc1ccc(F)c(F)c1)c1ccc(NS(=O)(=O)c2cccs2)cc1 | 8.2 | 7.4 | 2.5 | 45.8* | 0.3
Cc1ccc(N/C=C/C(=O)c2ccc(C)cc2)cc1 | 4.4 | -2.4 | 66.9 | 5.8 | 3.3
Cc1c(Cc2ccccc2)c(=O)oc2cc(OCC(=O)N3CCC(C(N)=O)CC3)ccc12 | -73.9 | 1.3 | -9.5 | 15.7 | 124.1*
SMILES | CCHF vOTU inh | MazEF act | Mtb bLac sens | GDH-TPI counter | FBA Mtb inh
Cc1ccc(NC(=O)c2cc([N+](=O)[O-])ccc2N2CCOCC2)cc1S(=O)(=O)N(C)C | 1.2 | 0.7 | 3.3 | 41.8* | -0.9
Cc1cc(OCC(=O)N[C@@H](Cc2ccccc2)C(=O)O)c2c3c(c(=O)oc2c1)CCC3 | -34.4 | -0.6 | -10.8 | 23.5 | 137.1*
Cc1ccc(-c2cn3cccc(C)c3n2)cc1 | -7.1 | 15.4 | x | 3.1 | 26.6
Cc1c(CC(=O)O)c(=O)oc2cc(OCc3ccc(F)cc3F)ccc12 | -70.5 | 2.0 | -0.1 | 18.0 | 156.0*
O=C1CCC(C(=O)N2CCSCC2)CN1Cc1cccc(C(F)(F)F)c1 (centres undefined) | 13.2 | 1.2 | -4.2 | -1.3 | -0.7
Fc1cc2nc(-c3ccncc3)[nH]c2cc1F | -26.7 | 10.9 | 5.3 | 0.6 | 127.2*
COc1ccccc1N/N=C/c1c(CO)cnc(C)c1O | -27.3 | 1.9 | 1.0 | 20.4 | 13.2
N#Cc1nc(COc2ccccc2)oc1N1CCN(Cc2ccccc2)CC1 | 12.8 | 0.2 | -2.0 | -1.2 | -8.3
CC(COc1ccc(OC(F)(F)F)cc1)CN1CCC(C(O)(c2ccccc2)c2ccccc2)CC1 (centres undefined) | 22.6 | x | x | x | x
Oc1ccc(CNc2ccccc2F)c2cccnc12 | 13.6 | 9.3 | 94.6 | 2.1 | -0.8
CCCCOc1ccc(C(=O)N/C(=C/C=C/c2ccccc2)C(=O)NCCO)cc1 | 19.9 | -2.6 | 9.8 | 31.1* | -2.0
O=C(c1ccc(F)cc1)C1CCN(C(=O)Nc2ccc(F)cc2F)CC1 | 9.9 | 2.3 | -2.9 | -4.6 | 0.8
CC(CCN1CCC(C(O)(c2ccccc2)c2ccccc2)CC1)Oc1ccccc1C#N (centres undefined) | 10.2 | x | x | x | x
